The sample as a whole holds a higher share of hits than the screen did.
Pf apPOL inh = Pf-apPOL DNA polymerase inhibition; AID 1794808; 210,000 tested, 0.25% active; Recombinant Pf-apPOL, molecular beacon fluorescence, 1.5 h; inhibition, % at 10 µM
mHTT-CaM PPI inh = mHTT-calmodulin interaction abrogation | P42858 | AlphaScreen His-mHTT/GST-CaM binding, luminescence | inhibition, % at 15 µM | 190,000 tested, 3.6% active | AID 1671202;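 further: 0% = both proteins with DMSO and 100% = one protein alone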
* hit, by the source's call; i = inactive; / = no result given; + = active, no number. No stated cut-off is given here; in the data, active means inhibition above about 50%; inactive means the rest.

SMILES	Pf apPOL inh	mHTT-CaM PPI inh
O=C(Cn1c(=O)[nH]c2ccsc2c1=O)Nc1ccc(F)cc1	2	0
N#CC1=C(N)Oc2n[nH]c(-c3ccccc3)c2C1c1ccccc1Cl (configuration not stated)	-5	9
Cc1cc(Br)c2c3c(c(N)c(=O)[nH]c13)-c1ccccc1C2=O	-2	29
CCc1ccc(S(=O)(=O)N=C2C=C(Nc3cccc(C(=O)O)c3)C(=O)c3ccccc32)cc1	-3	80*
O=[N+]([O-])c1cccc(-c2ccn[nH]2)c1	-6	/
CN(C)C1=C(Nc2cccc(I)c2)C(=O)c2ccccc2C1=O	-4	92*
CCCOc1ccc(C(=O)NCc2ccccc2)cc1	-2	-6
O=C(c1ccccc1Cl)N1CCN(c2cccc(Cl)c2)CC1	-3	45
COc1ccccc1NC1=CC(=NS(=O)(=O)c2ccc(C)cc2C)c2ccccc2C1=O	-6	92*
COc1cccc(-c2noc(C3CCCN3C(=O)NCc3ccc(F)cc3)n2)c1 (configuration not stated)	0	76*
COc1ccc(OC)c(C2N(c3ccc(Cl)cc3)C(=O)C3CCCN32)c1 (configuration not stated)	-1	73*
Cc1cccc(NC(=O)C2C(c3ccccc3)C2(Cl)Cl)c1C (configuration not stated)	67*	-9
Oc1c(Cl)cc(Cl)cc1C=NNC(=S)NC1CC2CCC1C2 (configuration not stated)	-6	/
Cc1cccc(Nc2nccc(C3CCCN(C(=O)Cc4cccs4)C3)n2)c1 (configuration not stated)	-5	63*
O=C(/C=C/c1cn(-c2ccccc2)nc1-c1cccnc1)c1ccco1	6	53*
O=C1[C@H](Cc2ccccc2)NC/C=C\C[C@@H](c2ccc(Cl)cc2)N1Cc1ccc(Cl)cc1	1	99*
CN(CC(=O)NCc1ccccc1)S(=O)(=O)c1ccc2[nH]c3c(c2c1)CCCC3	-4	46
O=C(O)c1cc(N2C(=O)C3C4c5ccccc5C(c5ccccc54)C3C2=O)ccc1Cl (configuration not stated)	0	1
Cc1nc(N2CCCCC2)c2c(C)c(C(=O)Nc3ccc(Cl)cn3)sc2n1	-2	-14
O=C(Cn1nnc(-c2ccccc2Cl)n1)Nc1cccc(C(F)(F)F)c1	-1	-3
CN1C(=O)c2cccnc2Sc2cc(NC(=O)Cc3ccccc3F)ccc21	-2	1
Cc1ccc(Nc2nc(-c3ccc4c(c3)OCO4)cs2)nc1	-2	8
CCOC(=O)C1CCCN(C(=O)NC2CC(=O)N(c3ccc(OC)cc3)C2)C1 (configuration not stated)	-11	-16
CC1(C)CC(=O)C2=C(C1)Nc1nc(C(F)(F)F)nn1C2c1cccc(Cl)c1 (configuration not stated)	-7	-1
Cc1ccc(-c2n[nH]c3c2CN(C(=O)c2cccn2C)CC3)cc1	-12	55*
SMILES	Pf apPOL inh	mHTT-CaM PPI inh
CCN1c2cc(C)ccc2-n2cccc2C12CCN(C(=O)Nc1cc(F)ccc1F)CC2	1	51*
COc1cccc(-c2noc(C3CCCN3C(=O)NCc3ccc(C)cc3)n2)c1 (configuration not stated)	1	19
Cc1c(Cl)cccc1Nc1c2c(nc3ccccc13)CCC2	-7	24
CCN(CC)CCNC(=O)COc1ccc(OC)cc1	3	-1
COc1cc(OC)nc(N=Cc2nc(-c3ccccc3)oc2O)n1	-6	/
COc1cccc(C2Oc3c(OC)cccc3C3CC(c4ccc(C)o4)=NN32)c1 (configuration not stated)	-16	57*
COc1ccc(NC(=O)c2c(C)cc(Cl)nc2Cl)cc1	-4	-4
CC(C)[C@H]1COCCS(=O)(=O)N1Cc1ccccc1-c1cccc2c1oc1ccccc12	1	53*
CCCC1=NN(c2ccccc2)C(=O)/C1=C\c1cc(Br)c(O)c(OC)c1	-2	67*
O=[N+]([O-])c1cc(CN2CCC(c3ccccc3)C2)c(O)c2ncccc12 (configuration not stated)	-1	100*
Cc1ccc(I)cc1S(=O)(=O)n1nnc2ccccc21	-2	2
O=S(=O)(NCc1ccccn1)c1ccc(I)cc1	-5	-2
Cc1cc(NC2(C(F)(F)F)N=C3SCCN3C2=O)no1 (configuration not stated)	/	-3
COc1cc(OC)c2c(c1C(CCN1CCCC(C)C1)c1ccc(N(C)C)cc1)OC(=O)CC2c1ccc(N(C)C)cc1 (configuration not stated)	-4	100*
CC(=O)NC(c1ccc(C)cc1)c1cc([N+](=O)[O-])c2cccnc2c1O (configuration not stated)	-7	100*
COc1cc(C2C3=C(CCCC3=O)Nc3nc(-c4ccc(O)cc4)nn32)cc(OC)c1OC (configuration not stated)	-2	12
COCCC1CCN(C(=O)C(C)c2ccccc2)CC1 (configuration not stated)	1	1
CCCc1noc(-c2cccnc2N2CCCN(Cc3cc(C)ccc3C)CC2)n1	-3	-86
Cc1ccc(C(=O)N2N=C(c3ccc(Br)cc3)CC2c2ccco2)cc1 (configuration not stated)	-3	78*
Cc1cc(C)nc(NS(=O)(=O)c2ccc(NC(=O)C3C(C=C(Cl)Cl)C3(C)C)cc2)n1 (configuration not stated)	-5	67*
Cc1cccc(COC2CCCN(C(=O)c3ccc4c(c3)OCO4)C2)c1 (configuration not stated)	-3	-5
Cc1ccc(C(=O)NCc2ccc(N3CCN(C)CC3)cc2)cc1C	1	/
CCOc1ccccc1Nc1cc(C)nc2ccc(Cl)cc12	-2	0
O=C(O)c1ccc(S(=O)(=O)Cc2cccc(F)c2)c([N+](=O)[O-])c1	-2	2
O=C(NCc1ccccn1)C1CCN(c2cncnc2N2CCCCC2)CC1	0	-1
SMILES	Pf apPOL inh	mHTT-CaM PPI inh
CC(C)NC(=O)c1csc2c1CCCC2	1	-1
COc1ccc2cc(C(N)=O)c(=Nc3ccc(C(N)=O)cc3)oc2c1	1	8
Cc1cccc(C(=O)N2CSCC2C(=O)NCCc2cscn2)c1 (configuration not stated)	-2	0
Cc1ccc(/C=C2\Sc3ccccc3C2=O)cc1[N+](=O)[O-]	2	14
O=S1(=O)C=C(SCCN2CCOCC2)c2ccccc21	-1	0
CCOc1ccc(-c2cn3ccn(-c4cc(C)c(Cl)cc4OC)c(=O)c3n2)cc1	-2	-5
CCc1onc(C)c1C1CCCN1Cc1cn[nH]c1-c1ccc(F)cc1 (configuration not stated)	-1	4
O=C(c1ccco1)N1CCCC(c2nncn2Cc2ccccc2)C1 (configuration not stated)	2	3
Cc1c(Cl)cccc1Nc1nc(N)nc(CN2CCN(c3ccccc3)CC2)n1	-5	45
CCCN1CCn2cc(C(=O)N3CCN(c4ccc(Cl)cc4)CC3)nc2C1	-5	17
CCC[C@H]1[C@@H](OC(=O)NCCc2c[nH]c3ccccc23)CC[C@@]23CCCN2C(=O)CCC[C@@H]13	0	65*
COc1ccc(NC(=O)C2(N(Cc3ccccc3)C(=O)Cn3nnnc3N)CCCCC2)cc1	-5	19
O=C(Nc1c(-c2ccccc2)nc2ccccn12)c1cccnc1	-2	-7
COc1ccccc1Nc1nc(N2CCCC2)nc(N2CCCC2)n1	-6	-18
CCCCN(C)S(=O)(=O)c1ccc(C(=O)Nc2nc3c(s2)Cc2ccccc2-3)cc1	-2	-6
CC1CCC(C(C)C)C(OCC(O)CN2CCCCC2)C1 (configuration not stated)	-6	-2
O=C(Nc1cccc(Cl)c1)N1CCn2cccc2C1Cc1ccccc1 (configuration not stated)	1	92*
CCc1ccc(C2C(C#N)=C(N)N(c3ccccc3)C3=C2C(=O)CC(C)(C)C3)s1 (configuration not stated)	-8	50*
CC(=O)Nc1nnc(SCc2cc(=O)c(OC(=O)c3ccco3)co2)s1	20	0

Assay outcomes from PubChem BioAssay.
